The supplement of paper PMC10849652
Targets with a hit are over-represented here; the source holds about 8,800 in all. About 0.5% of all pairs of compound and target were hits.

Columns and labels:
Experiment in all cases: log2 fold change, soluble protein after heating vs DMSO (PISA); higher = thermal stabilisation; K562 lysate, 10 uM; active = over 0.2 and 3.5 SD of the protein, either way, in both replicates (recomputed)
[1] = compound: CS(=O)(=O)CCNCc1ccc(-c2ccc3ncnc(Nc4ccc(OCc5cccc(F)c5)c(Cl)c4)c3c2)o1 [lapatinib]
In short: (§1)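 K562 pellets were dounce-homogenised in PBS pH 7.4 containing 1 mM MgCl2, and the crude extract, at 1 mg/mL protein, was exposed to 10 μM compound for 30 min. Aliquots were heated for 3 min across 48°C-58°C, pooled, brought to 0.5% NP-40 at 4°C and spun at 21,000xg for 90 min, with the supernatant taken as soluble protein. TMTpro 16plex LC-MS/MS with equalised channel sums quantified that protein. Values are log-two fold changes in thermal stability relative to solvent controls, taken from duplicates.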

[2] = compound: CS(=O)(=O)N1CCN(Cc2cc3nc(-c4cccc5[nH]ncc45)nc(N4CCOCC4)c3s2)CC1 [pictilisib]
In short: as §1

[3] = compound: C[C@@H](Oc1cc(-c2cnn(C3CCNCC3)c2)cnc1N)c1c(Cl)ccc(F)c1Cl [crizotinib]
In short: as §1

[4] = compound: C[C@H](C1=CC=C(C=C1)C(=O)NC2=C3C=CNC3=NC=C2)N
In short: as §1

[5] = compound: Cc1cc(Nc2cc(CN3CCOCC3)c3nc(C)c(Cc4ccc(Cl)cc4F)n3n2)n[nH]1 [gandotinib]
In short: as §1

[6] = compound: Cc1ccc(-n2nc(C(C)(C)C)cc2NC(=O)Nc2ccc(OCCN3CCOCC3)c3ccccc23)cc1 [doramapimod]
In short: as §1

[7] = compound: Cc1ccc(NC(=O)c2ccc(CN3CC[C@H](N(C)C)C3)c(C(F)(F)F)c2)cc1Nc1nccc(-c2cncnc2)n1 [bafetinib]
In short: as §1

[8] = compound: Cc1cccc(CC(=O)N2CCc3c2ccc(-c2cn(C)c4ncnc(N)c24)c3F)n1
In short: as §1

[9] = compound: C[C@H](Nc1ncnc2nc[nH]c12)c1cc2cccc(Cl)c2c(=O)n1-c1ccccc1 [duvelisib]
In short: as §1

[10] = compound: Cc1cc(Nc2cc(N3CCN(C)CC3)nc(Sc3ccc(NC(=O)C4CC4)cc3)n2)n[nH]1 [tozasertib]
In short: as §1

Measured: log2 fold change

TENM4 (UniProt Q6N022)
inactive: [1] -0.169 | [2] -0.065 | [3] -0.07 | [4] 0.415 | [5] -0.028 | [6] -0.068 | [7] -0.148 | [8] -0.032

TTL (UniProt Q8NG68)
active: [9] 0.356
inactive: [1] -0.015 | [2] -0.057 | [3] -0.067 | [4] 0.096 | [5] -0.033 | [10] -0.112 | [6] -0.011 | [7] -0.091 | [8] -0.048

TCF20 (UniProt Q9UGU0)
inactive: [1] -0.049 | [2] -0.034 | [3] 0.019 | [4] 0.011 | [9] 0.094 | [5] 0.108 | [6] -0.032 | [7] -0.001 | [8] -0.005

TMEM164 (UniProt Q5U3C3)
inactive: [1] -0.166 | [2] 0.186 | [3] -0.03 | [9] 0.131 | [5] 0.27 | [10] -0.091 | [6] -0.173 | [7] -0.05 | [8] 0.512
active: [4] -0.789

TFPI (UniProt P10646)
inactive: [1] -0.035 | [2] 0.009 | [3] 0.036 | [5] -0.202 | [10] -0.01 | [6] 0.082 | [7] 0.149 | [8] -0.301
active: [4] 0.625

UBR1 (UniProt Q8IWV7)
inactive: [1] -0.018 | [2] -0.035 | [3] -0.082 | [4] -0.046 | [9] 0.01 | [5] -0.081 | [10] 0 | [6] 0.039 | [7] -0.065 | [8] 0.032

TNIK isoform 5 (UniProt Q9UKE5)
inactive: [1] -0.098 | [2] 0.046 | [3] -0.035 | [4] 0.051 | [9] 0.009 | [5] 0.025 | [6] 0.311 | [7] -0.055 | [8] -0.02

TTC27 (UniProt Q6P3X3)
inactive: [1] -0.01 | [2] 0.005 | [3] -0.041 | [4] -0.033 | [9] 0.04 | [5] -0.129 | [10] 0.004 | [6] 0.048 | [7] -0.066 | [8] 0.04

UGDH (UniProt O60701)
Chain of UniProt O60701 (O60701 whole entry, looked up): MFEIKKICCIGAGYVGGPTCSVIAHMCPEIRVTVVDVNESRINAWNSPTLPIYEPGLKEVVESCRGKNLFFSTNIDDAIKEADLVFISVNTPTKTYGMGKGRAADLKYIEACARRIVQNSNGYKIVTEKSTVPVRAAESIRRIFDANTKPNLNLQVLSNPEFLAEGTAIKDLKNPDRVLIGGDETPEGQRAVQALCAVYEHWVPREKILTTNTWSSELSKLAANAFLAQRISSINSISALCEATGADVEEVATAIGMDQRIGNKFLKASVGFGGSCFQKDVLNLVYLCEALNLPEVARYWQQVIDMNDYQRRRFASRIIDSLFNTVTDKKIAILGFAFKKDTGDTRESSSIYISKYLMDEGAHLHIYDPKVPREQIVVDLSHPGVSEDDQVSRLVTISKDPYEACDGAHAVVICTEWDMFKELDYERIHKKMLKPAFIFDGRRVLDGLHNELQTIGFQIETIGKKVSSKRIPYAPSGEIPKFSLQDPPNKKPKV
inactive: [1] 0.009 | [2] -0.021 | [3] -0.015 | [4] 0.037 | [9] -0.063 | [5] -0.067 | [10] -0.073 | [6] -0.053 | [7] -0.019 | [8] -0.022

TIAL1 isoform 2 (UniProt Q01085)
inactive: [1] -0.013 | [2] -0.063 | [3] 0.038 | [4] -0.024 | [9] -0.014 | [5] 0.054 | [10] 0.011 | [6] 0.007 | [7] 0 | [8] 0.001

TOX4 (UniProt O94842)
active: [4] -0.259 | [5] 0.231
inactive: [1] 0.058 | [2] 0.025 | [3] -0.068 | [9] 0.06 | [10] -0.094 | [6] 0.041 | [7] -0.043 | [8] 0.189

TLK2 isoform 3 (UniProt Q86UE8)
inactive: [4] 0.012 | [5] 0.009 | [8] -0.101

TFPT (UniProt P0C1Z6)
Chain of UniProt P0C1Z6 (P0C1Z6 whole entry, looked up): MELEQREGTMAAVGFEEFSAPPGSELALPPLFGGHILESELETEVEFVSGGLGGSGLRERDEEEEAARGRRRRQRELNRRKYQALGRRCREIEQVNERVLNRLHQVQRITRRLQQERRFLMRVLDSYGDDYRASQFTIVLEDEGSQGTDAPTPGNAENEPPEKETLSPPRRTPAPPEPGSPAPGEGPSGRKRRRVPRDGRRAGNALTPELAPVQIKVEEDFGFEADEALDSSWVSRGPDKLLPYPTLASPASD
inactive: [1] -0.004 | [2] 0.032 | [9] -0.005 | [7] -0.004

TGFBR1 isoform 2 (UniProt P36897)
inactive: [9] -0.004 | [10] 0.022

TSPAN3 (UniProt O60637)
inactive: [1] -0.013 | [9] -0.058 | [5] -0.163 | [10] -0.01 | [8] -0.342
active: [4] 0.513

TEC (UniProt P42680)
inactive: [1] 0.007 | [10] -0.198

TJP1 (UniProt G3V1L9)
inactive: [2] 0.157 | [3] 0.068 | [4] 0.027 | [9] -0.042 | [5] 0.071 | [6] -0.209 | [7] -0.047 | [8] 0.059

TPM3 isoform 3 (UniProt P06753)
Chain of UniProt P06753 (P06753 whole entry, looked up): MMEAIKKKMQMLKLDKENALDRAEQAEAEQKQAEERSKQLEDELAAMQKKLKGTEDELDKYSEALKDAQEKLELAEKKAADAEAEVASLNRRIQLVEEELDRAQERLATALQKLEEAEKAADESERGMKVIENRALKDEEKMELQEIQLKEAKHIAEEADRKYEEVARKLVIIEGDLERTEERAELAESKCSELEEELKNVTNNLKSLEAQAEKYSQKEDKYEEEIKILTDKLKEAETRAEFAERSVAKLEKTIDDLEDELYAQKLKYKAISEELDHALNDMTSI
active: [4] -0.411
inactive: [1] -0.009 | [3] 0.095 | [9] 0.011 | [5] 0.176 | [10] 0.143 | [6] 0.027 | [8] 0.202

U2AF1L5 (UniProt P0DN76)
inactive: [1] 0.091 | [9] 0.021 | [5] 0.114 | [10] 0.207 | [8] 0.342
active: [4] -0.904

UCP2 (UniProt P55851)
inactive: [6] -0.141
active: [3] -0.441

TK1 (UniProt K7ERV3)
active: [10] 0.319
inactive: [2] -0.144 | [3] 0.075 | [4] -0.07 | [9] -0.021 | [5] 0.04 | [6] 0.041 | [7] -0.181 | [8] 0.01

TTLL12 (UniProt V9GY16)
inactive: [2] 0.058 | [3] 0.072 | [4] -0.169 | [5] 0.188 | [10] -0.087 | [6] -0.029 | [7] -0.187 | [8] 0.263

UBL5 (UniProt Q9BZL1)
Chain of UniProt Q9BZL1 (Q9BZL1 whole entry, looked up): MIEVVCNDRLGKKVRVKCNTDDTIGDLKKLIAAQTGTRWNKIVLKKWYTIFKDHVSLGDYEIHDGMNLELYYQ
inactive: [2] -0.036 | [3] 0.072 | [4] -0.194 | [9] -0.042 | [5] 0.042 | [10] 0.138 | [6] 0.013 | [7] -0.034 | [8] 0.104

TTC37 (UniProt Q6PGP7)
inactive: [1] -0.157 | [2] -0.03 | [3] -0.202 | [9] 0.096 | [6] 0.069 | [7] -0.26

TRIM3 (UniProt O75382)
inactive: [1] 0.009 | [10] -0.056

TEDC1 (UniProt Q86SX3)
inactive: [1] -0.064 | [3] -0.078 | [9] 0.159 | [10] -0.103 | [6] 0.009

TPD52L2 isoform 3 (UniProt O43399)
Chain of UniProt O43399 (O43399 whole entry, looked up): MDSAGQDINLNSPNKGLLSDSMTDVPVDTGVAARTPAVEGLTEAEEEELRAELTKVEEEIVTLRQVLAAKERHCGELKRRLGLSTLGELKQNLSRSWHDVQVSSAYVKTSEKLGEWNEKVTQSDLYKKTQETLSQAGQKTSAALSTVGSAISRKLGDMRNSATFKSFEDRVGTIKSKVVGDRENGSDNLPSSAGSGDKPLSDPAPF
inactive: [2] -0.112 | [4] -0.155 | [5] 0.377 | [7] -0.102 | [8] -0.124

TMEM154 (UniProt Q6P9G4)
Chain of UniProt Q6P9G4 (Q6P9G4 whole entry, looked up): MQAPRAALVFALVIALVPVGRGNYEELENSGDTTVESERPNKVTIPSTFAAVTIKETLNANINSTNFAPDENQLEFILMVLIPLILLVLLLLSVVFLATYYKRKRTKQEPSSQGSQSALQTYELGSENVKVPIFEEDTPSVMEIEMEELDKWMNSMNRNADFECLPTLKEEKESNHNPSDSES
inactive: [3] 0.035 | [9] 0.039 | [10] 0.03 | [6] -0.146

TCF3 isoform 2 (UniProt P15923)
inactive: [3] -0.048 | [6] 0.092

TRPM4 (UniProt Q8TD43)
Chain of UniProt Q8TD43 (Q8TD43 whole entry, looked up): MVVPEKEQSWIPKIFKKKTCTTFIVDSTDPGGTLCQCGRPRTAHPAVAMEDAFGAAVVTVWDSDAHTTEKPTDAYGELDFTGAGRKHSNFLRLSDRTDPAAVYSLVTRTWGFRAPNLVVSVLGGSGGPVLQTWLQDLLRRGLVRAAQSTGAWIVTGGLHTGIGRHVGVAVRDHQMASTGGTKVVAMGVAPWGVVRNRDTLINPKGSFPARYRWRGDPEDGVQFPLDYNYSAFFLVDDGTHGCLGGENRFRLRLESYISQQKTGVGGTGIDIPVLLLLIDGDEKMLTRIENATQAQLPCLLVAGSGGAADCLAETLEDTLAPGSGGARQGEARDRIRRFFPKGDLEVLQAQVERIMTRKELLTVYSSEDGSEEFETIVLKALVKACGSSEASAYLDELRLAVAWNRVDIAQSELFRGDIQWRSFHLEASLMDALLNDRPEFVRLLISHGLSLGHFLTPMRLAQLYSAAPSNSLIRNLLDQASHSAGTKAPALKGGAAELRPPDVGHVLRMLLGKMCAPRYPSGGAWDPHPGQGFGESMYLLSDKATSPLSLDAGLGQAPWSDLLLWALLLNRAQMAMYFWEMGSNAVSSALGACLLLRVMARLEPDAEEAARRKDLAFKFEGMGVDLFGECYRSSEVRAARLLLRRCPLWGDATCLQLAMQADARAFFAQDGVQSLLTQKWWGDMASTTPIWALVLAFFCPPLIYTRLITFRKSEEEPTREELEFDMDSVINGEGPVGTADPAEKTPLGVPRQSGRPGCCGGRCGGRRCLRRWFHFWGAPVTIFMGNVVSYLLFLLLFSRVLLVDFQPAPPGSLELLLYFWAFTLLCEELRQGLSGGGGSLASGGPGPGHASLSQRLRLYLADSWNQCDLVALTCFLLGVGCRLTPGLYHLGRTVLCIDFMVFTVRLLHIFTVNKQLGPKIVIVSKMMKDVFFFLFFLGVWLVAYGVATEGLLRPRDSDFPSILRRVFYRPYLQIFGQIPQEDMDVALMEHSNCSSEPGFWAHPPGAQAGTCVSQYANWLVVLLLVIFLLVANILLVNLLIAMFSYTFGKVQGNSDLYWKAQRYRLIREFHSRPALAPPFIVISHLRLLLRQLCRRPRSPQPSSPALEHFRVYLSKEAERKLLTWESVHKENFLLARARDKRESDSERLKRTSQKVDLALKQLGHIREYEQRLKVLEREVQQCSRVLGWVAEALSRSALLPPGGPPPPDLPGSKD
inactive: [2] -0.085 | [3] 0.055 | [9] 0.042 | [5] 0.088 | [6] -0.111 | [7] -0.02 | [8] 0.25
active: [4] -0.654

UBXN2B (UniProt Q14CS0)
Chain of UniProt Q14CS0 (Q14CS0 whole entry, looked up): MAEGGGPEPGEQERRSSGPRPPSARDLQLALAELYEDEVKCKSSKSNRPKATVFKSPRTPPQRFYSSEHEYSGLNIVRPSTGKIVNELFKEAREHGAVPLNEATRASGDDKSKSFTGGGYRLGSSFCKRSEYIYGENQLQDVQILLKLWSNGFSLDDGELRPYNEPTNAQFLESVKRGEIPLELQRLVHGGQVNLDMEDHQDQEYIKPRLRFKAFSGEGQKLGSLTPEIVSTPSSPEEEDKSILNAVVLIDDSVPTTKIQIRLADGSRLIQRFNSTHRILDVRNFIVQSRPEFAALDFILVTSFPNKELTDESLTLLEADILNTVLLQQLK
inactive: [1] -0.226 | [2] -0.036 | [4] -0.01 | [9] 0.07 | [5] 0.213 | [10] 0.027 | [7] 0.003 | [8] -0.005

TCF3 (UniProt X6REB3)
inactive: [4] -0.081 | [5] 0.269 | [8] 0.105

UBR4 isoform 4 (UniProt Q5T4S7)
inactive: [1] 0.146 | [9] -0.143 | [10] 0.079

UBAP2L isoform 1 (UniProt Q14157)
inactive: [2] -0.116 | [3] 0.376 | [6] -0.26 | [7] 0.56

TM2D3 (UniProt Q9BRN9)
active: [4] -0.836
inactive: [2] 0.069 | [5] 0.329 | [10] -0.075 | [7] 0.048 | [8] 0.348

TUBA4A (UniProt C9JQ00)
inactive: [2] -0.2 | [4] -0.094 | [5] -0.142 | [7] -0.368 | [8] 0.228

UBAP2L (UniProt F8W726)
inactive: [1] -0.15 | [3] 0.098 | [6] -0.068

TMEM132A isoform 2 (UniProt Q24JP5)
inactive: [1] -0.172 | [3] -0.237 | [4] -0.084 | [5] 0.077 | [10] 0.042 | [6] -0.163 | [8] 0.002

TLE3 (UniProt H0YL70)
inactive: [9] 0.037

UBAP2, A0A0D9SFI5
inactive: [3] -0.037 | [6] -0.056

UBN1 (UniProt Q9NPG3)
inactive: [1] -0.187 | [3] -0.042 | [4] -0.057 | [9] -0.092 | [5] 0.215 | [10] 0.069 | [6] -0.256 | [8] 0.308

TXNIP (UniProt Q9H3M7)
inactive: [2] 0.029 | [3] -0.045 | [4] 0.143 | [9] 0 | [5] -0.089 | [10] -0.015 | [6] 0.019 | [7] -0.042 | [8] -0.037

TMC1 (UniProt Q8TDI8)
Chain of UniProt Q8TDI8 (Q8TDI8 whole entry, looked up): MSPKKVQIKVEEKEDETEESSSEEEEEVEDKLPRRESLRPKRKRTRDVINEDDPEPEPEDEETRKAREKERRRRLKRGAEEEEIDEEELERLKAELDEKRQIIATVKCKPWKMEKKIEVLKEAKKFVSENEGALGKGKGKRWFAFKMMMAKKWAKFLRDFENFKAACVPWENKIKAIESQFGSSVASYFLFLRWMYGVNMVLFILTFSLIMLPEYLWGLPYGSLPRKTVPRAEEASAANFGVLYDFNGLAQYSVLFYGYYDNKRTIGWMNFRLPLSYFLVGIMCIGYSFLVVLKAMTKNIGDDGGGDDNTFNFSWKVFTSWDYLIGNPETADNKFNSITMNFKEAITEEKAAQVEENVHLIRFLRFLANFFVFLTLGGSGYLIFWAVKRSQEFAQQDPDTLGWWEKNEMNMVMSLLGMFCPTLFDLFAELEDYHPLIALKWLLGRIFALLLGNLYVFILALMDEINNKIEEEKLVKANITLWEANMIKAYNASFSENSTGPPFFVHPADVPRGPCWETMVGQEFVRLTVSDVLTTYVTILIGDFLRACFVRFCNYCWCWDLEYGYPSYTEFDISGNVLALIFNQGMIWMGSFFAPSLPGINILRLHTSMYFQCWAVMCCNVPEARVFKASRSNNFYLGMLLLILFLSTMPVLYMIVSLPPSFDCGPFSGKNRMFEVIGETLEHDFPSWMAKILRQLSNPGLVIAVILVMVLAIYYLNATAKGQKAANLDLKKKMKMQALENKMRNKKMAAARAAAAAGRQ
inactive: [1] -0.134 | [3] -0.262 | [10] 0.074 | [6] 0.252

TRAF7 (UniProt Q6Q0C0)
inactive: [3] -0.01 | [4] -0.241 | [9] -0.029 | [5] -0.128 | [10] 0.124 | [6] 0.122 | [8] 0.127

TJP1 (UniProt H0Y3R8)
inactive: [4] 0.068 | [5] -0.057 | [8] -0.063

TFPI isoform 2 (UniProt P10646)
inactive: [3] 0.045 | [6] -0.121

TCF4 (UniProt P15884)
Chain of UniProt P15884 (P15884 whole entry, looked up): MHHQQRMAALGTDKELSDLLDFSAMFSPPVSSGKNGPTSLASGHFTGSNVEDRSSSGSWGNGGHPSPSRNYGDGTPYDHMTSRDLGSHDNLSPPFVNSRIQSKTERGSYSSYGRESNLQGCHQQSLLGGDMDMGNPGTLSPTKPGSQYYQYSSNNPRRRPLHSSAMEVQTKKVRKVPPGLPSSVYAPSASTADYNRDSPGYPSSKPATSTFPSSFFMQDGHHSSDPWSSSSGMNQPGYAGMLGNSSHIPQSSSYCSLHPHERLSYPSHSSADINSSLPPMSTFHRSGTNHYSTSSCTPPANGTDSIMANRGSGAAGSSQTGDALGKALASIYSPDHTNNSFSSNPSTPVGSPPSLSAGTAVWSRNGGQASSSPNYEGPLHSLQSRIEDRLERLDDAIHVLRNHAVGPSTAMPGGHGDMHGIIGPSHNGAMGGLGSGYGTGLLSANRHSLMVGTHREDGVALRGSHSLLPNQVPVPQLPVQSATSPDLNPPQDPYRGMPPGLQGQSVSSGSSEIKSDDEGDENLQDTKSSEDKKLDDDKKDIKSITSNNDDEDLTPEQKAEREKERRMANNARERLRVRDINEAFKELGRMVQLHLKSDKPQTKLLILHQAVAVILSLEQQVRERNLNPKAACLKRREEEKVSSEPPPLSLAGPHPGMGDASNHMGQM
inactive: [1] -0.212 | [3] 0.128 | [4] 0.039 | [9] 0.039 | [5] -0.022 | [10] -0.044 | [6] -0.099 | [8] 0

TUBAL3 (UniProt A6NHL2)
Chain of UniProt A6NHL2 (A6NHL2 whole entry, looked up): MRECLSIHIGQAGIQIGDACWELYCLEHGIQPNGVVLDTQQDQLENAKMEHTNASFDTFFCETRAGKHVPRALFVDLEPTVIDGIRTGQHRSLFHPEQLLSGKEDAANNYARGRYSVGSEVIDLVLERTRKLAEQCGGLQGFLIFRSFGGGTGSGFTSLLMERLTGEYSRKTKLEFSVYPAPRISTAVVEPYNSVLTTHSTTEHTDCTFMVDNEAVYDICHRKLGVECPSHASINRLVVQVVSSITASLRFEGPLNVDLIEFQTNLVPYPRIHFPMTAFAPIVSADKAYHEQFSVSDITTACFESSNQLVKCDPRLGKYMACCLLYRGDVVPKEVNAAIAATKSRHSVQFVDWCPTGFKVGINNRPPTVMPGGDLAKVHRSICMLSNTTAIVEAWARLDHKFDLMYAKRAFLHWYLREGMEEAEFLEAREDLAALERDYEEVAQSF
inactive: [1] -0.07 | [2] -0.034 | [4] -0.434 | [9] -0.001 | [5] 0.312 | [10] 0.09 | [7] -0.232
active: [8] 0.567

TNKS (UniProt O95271)
inactive: [1] -0.085 | [3] -0.031 | [9] -0.027 | [5] 0.038 | [10] 0.073 | [6] -0.013 | [8] 0.107
active: [4] -0.302

UBIAD1 (UniProt Q9Y5Z9)
inactive: [1] 0.031 | [3] -0.048 | [4] 0.036 | [9] -0.054 | [5] 0 | [10] -0.024 | [6] -0.014 | [8] 0.016

TMPO isoform 2 (UniProt P42167)
inactive: [2] 0.04 | [9] -0.041 | [10] -0.029 | [7] -0.026
